Holding throughout (assay): NCI-60 one-dose screen, 48 h (100 = growth as untreated, 0 = no growth, -100 = all killed)
Holding throughout (details): 10 µM unless noted

For experiment [1], the system named is T-47D breast.
Experiment [2] concerns BT-549 breast.
Experiment [3] has as its system MDA-MB-435 melanoma.
Experiment [4] concerns SW-620 colon.
For experiment [5], the system named is MCF7 breast.
The test system of experiment [6] is HCT-116 colon.
The subject of experiment [7] is HCC-2998 colon.
Experiment [8] deals with KM12 colon.

For 27 molecules, growth results are on record in PubChem BioAssay (NCI).

The panel holds about 83,000 compounds, 20% with a hit somewhere; the sample as a whole holds those more often.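 Cell lines were cultured in 96-well plates, exposed to a single compound concentration, and assessed for percent growth 48 hours later.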 Values without a mark were called inactive. Active and inactive are the calls of the source. Rule for the calls: active = growth percent below 10; inactive = the rest.

For `N#CC1=C(c2ccccc2)Nc2c(c(-c3ccc(Cl)cc3)nn2-c2ccccc2)C12C(=O)Nc1ccc(Cl)cc12` (stereo unspecified), the growth in experiment [1] was 55.8%; in experiment [2], 76.2%; in experiment [3], 45.3%; in experiment [4], 85.9%; in experiment [5] it was 54.9%; in experiment [6], 65.5%. Besides, the growth in experiment [7] is 90.6%; in experiment [8], 83%.

For the molecule `COc1ccc(-c2cc(-c3ccc(Cl)cc3)c(C#N)c(=O)n2Cc2ccc(C(=O)Nc3ccccc3N)cc2)cc1`, the growth is 72.7% in experiment [1]; 56.5% in experiment [2]; 44.9% in experiment [3]; 78.9% in experiment [4]; 40.1% in experiment [5]; 69.2% in experiment [6]. In addition, the growth in experiment [7] is 107%; in experiment [8], 57.3%.

Consider `COc1ccccc1N1CCCCC1`, for which the growth in experiment [1] was 99.1%; in experiment [2] it was 96%; in experiment [3], 112%; in experiment [4], 99.9%; in experiment [5] it was 96.3%; in experiment [6], 102%. For the same molecule, the growth is 110% in experiment [7] and 107% in experiment [8].

`CCCNc1nc2ccccc2c2c1S(=O)(=O)c1ccc(Cl)cc1C2=O`: the growth in experiment [1] is -1.34% (active); in experiment [2], 23%; in experiment [3], 12.2%; in experiment [4], -4.27% (active); in experiment [5] it was 8.27% (active); in experiment [6], 5.94% (active). For the same molecule, the growth was 16.2% in experiment [7] and 17.1% in experiment [8].

Take `Oc1ccc(Cl)cc1/C=N\NC(=S)N/N=C/c1cc(Cl)ccc1O`: the growth in experiment [1] was 49.9%; in experiment [2] it was 52.7%; in experiment [3], 33.9%; in experiment [4] it was 50.3%; in experiment [5], 28.3%; in experiment [6] it was 16%. Further, the growth is 41.3% in experiment [7] and 28.6% in experiment [8].

In the case of `Cn1ccc(=O)c(C(=O)Nc2nsc3ccc([N+](=O)[O-])cc23)c1`, the growth in experiment [1] was 74.6%; in experiment [2], 69.8%; in experiment [3], 75.6%; in experiment [4], 56.5%; in experiment [5] it was 34.7%; in experiment [6] it was 56.2%. Also, the results for the growth in experiment [7] and in experiment [8] were 87% and 65.3%, respectively.

As to `CCC(=C(c1ccc(OCCN2CCCCC2)cc1)c1ccc(OCCN2CCCCC2)cc1)c1ccc(Cl)cc1`, the growth in experiment [1] is -68.3% (active); in experiment [2], -91.7% (active); in experiment [3], -96.2% (active); in experiment [4], -84.1% (active); in experiment [5], -79.9% (active); in experiment [6] it was -91.1% (active). Moreover, the growth in experiment [7] was -87% (active); in experiment [8] it was -84% (active).

Take `c1ccc(-c2oc(-c3ccccc3)c(CN3CCCCC3)c2CN2CCCCC2)cc1`: the growth was 8.84% (active) in experiment [1]; 43.3% in experiment [2]; 31.7% in experiment [3]; 39.6% in experiment [4]; 11.7% in experiment [5]; 20.9% in experiment [6]. Besides, the growth in experiment [7] was -22.9% (active); in experiment [8] it was 22%.

For the molecule `O=C(Nc1ccc(Oc2cccc(Cl)c2)c(Cl)c1)c1cccnc1`, the growth is 35.6% in experiment [1]; 53.3% in experiment [2]; -44.3% (active) in experiment [3]; 25.4% in experiment [4]; 21.6% in experiment [5]; 29.9% in experiment [6]. Also, the growth in experiment [7] is 58%; in experiment [8] it was 28.1%.

For the molecule `N#CC1=C(N)Oc2c(sc3c(Br)cccc23)C1c1ccc(Cl)cc1` (stereo unspecified), the growth in experiment [1] is 26.3%; in experiment [2], 41%; in experiment [3], -23.2% (active); in experiment [4], 27.3%; in experiment [5], 10%; in experiment [6], 13.7%. The growth is 10.9% in experiment [7] and 26.4% in experiment [8].

For the molecule `CS(=O)(=O)Nc1cncc(-c2ccc3ncnc(Nc4cncc(Cl)c4)c3c2)c1`, the growth in experiment [1] was 2.52% (active); in experiment [2], 72.6%; in experiment [3] it was 103%; in experiment [4], 107%; in experiment [5], 55.6%; in experiment [6] it was 91.3%. Moreover, the growth in experiment [7] is 95%; in experiment [8], 84.7%.

As to `Clc1cccc(Nc2ncnc3ccc(-c4cnc5[nH]ccc5c4)cc23)c1`, the growth in experiment [1] was 28.3%; in experiment [2] it was 77.4%; in experiment [3], 88.3%; in experiment [4] it was 107%; in experiment [5], 48.3%; in experiment [6] it was 75.1%. For the same molecule, the growth in experiment [7] is 95%; in experiment [8], 72.6%.

On to `O=S(=O)(Nc1ccc(F)cc1F)c1ccc(-c2cnc(C3CC3)o2)cc1`, for which the growth in experiment [1] was 31.9%; in experiment [2] it was 17.2%; in experiment [3], -33.8% (active); in experiment [4], 23.7%; in experiment [5] it was 20.3%; in experiment [6] it was 21.2%. Further, the growth in experiment [7] is 54.9%; in experiment [8], 30.1%.

As to `CCn1cc(C(=O)NNC(=S)Nc2ccc(C)cc2)c(=O)c2ccc(C)nc21`, the growth in experiment [1] was 88.1%; in experiment [2] it was 97.1%; in experiment [3], 101%; in experiment [4], 99.2%; in experiment [5], 97.2%; in experiment [6], 93%. Also, the figures for the growth in experiment [7] and in experiment [8] were 92.7% and 103%, respectively.

Turning to `Fc1cc2c(cc1Cl)N(c1ncnc3ccc(-c4ccc5n[nH]nc5c4)cc13)CC2`, the growth is 65.5% in experiment [1]; 88.2% in experiment [2]; 92.4% in experiment [3]; 96.9% in experiment [4]; 80.3% in experiment [5]; 96.7% in experiment [6]. Besides, the growth in experiment [7] is 92.1%; in experiment [8], 97.7%.

As to `C1CCC([PH+](C2CCCCC2)C2CCCCC2[PH+](C2CCCCC2)C2CCCCC2)CC1.[Au].[CH-]1CCCCC1C1CCCC[N-]1` (stereo unspecified), the growth is -45.3% (active) in experiment [1]; -40.4% (active) in experiment [2]; -63.1% (active) in experiment [3]; -76.4% (active) in experiment [4]; -30.5% (active) in experiment [5]; -40.5% (active) in experiment [6]. Further, the results for the growth in experiment [7] and in experiment [8] were -90.1% (active) and -85.2% (active), respectively.

As for `COC(=O)c1cc(N=C2NC(=O)/C(=C/C=C/c3ccccc3)S2)ccc1O`, the growth is 32.8% in experiment [1]; 48.5% in experiment [2]; -35.6% (active) in experiment [3]; 31.4% in experiment [4]; 17.9% in experiment [5]; 18.2% in experiment [6]. Further, the growth in experiment [7] is 49.1%; in experiment [8], 23.1%.

For `CC(=O)c1c(C)nc2ccccc2c1/C=C/c1ccc(F)cc1`, the growth in experiment [1] was 53.8%; in experiment [2], 87.1%; in experiment [3], 103%; in experiment [4], 97.1%; in experiment [5], 77.3%; in experiment [6], 74.6%. In addition, the growth in experiment [7] is 99%; in experiment [8] it was 90.7%.

Turning to `CC(C)=CC(=O)OCC(=O)O[C@@H]1C[C@]2(C(C)C)O[C@@]1(C)[C@@H]1CC[C@@H](C)[C@H]1[C@@H]2OC(=O)/C=C/c1ccccc1`, the growth was 65.1% in experiment [1]; 37.7% in experiment [2]; 91.7% in experiment [3]; 87.1% in experiment [4]; 71.5% in experiment [5]; 72.2% in experiment [6]. Moreover, the growth in experiment [7] is 90.7%; in experiment [8], 89.4%.

For `CCSc1oc(-c2ccccc2)nc1[P+](c1ccccc1)(c1ccccc1)c1ccccc1`, the growth is 1.87% (active) in experiment [1]; -10.9% (active) in experiment [2]; 3.45% (active) in experiment [3]; 10.8% in experiment [4]; 4.96% (active) in experiment [5]; 2.27% (active) in experiment [6]. In addition, the growth in experiment [7] is 14.5%; in experiment [8] it was -16.2% (active).

On to `Cc1ccc(-c2nc([P+](c3ccccc3)(c3ccccc3)c3ccccc3)c(S(=O)(=O)c3ccc(C)cc3)o2)cc1`, for which the growth in experiment [1] was 18.6%; in experiment [2], 8.67% (active); in experiment [3] it was -2.81% (active); in experiment [4] it was -70.3% (active); in experiment [5] it was 13.5%; in experiment [6], -68.6% (active). In addition, the growth in experiment [7] was 38.3%; in experiment [8], 18.8%.

On to `N#Cc1c(-c2ccccc2)cc(-c2ccccc2)n(CCCC(=O)Nc2ccccc2N)c1=O`, for which the growth was 64.1% in experiment [1]; 55.4% in experiment [2]; -15.6% (active) in experiment [3]; 35% in experiment [4]; 36% in experiment [5]; 45% in experiment [6]. In addition, the results for the growth in experiment [7] and in experiment [8] were 85.7% and 42.3%, respectively.

As to `COc1cc2c(c(OC)c1OC)CCC(c1cccc(NC(=O)c3ccc(Br)cc3)c1)O2` (stereo unspecified), the growth is 40.4% in experiment [1]; 87.5% in experiment [2]; 69.1% in experiment [3]; 91.5% in experiment [4]; 73.2% in experiment [5]; 71.9% in experiment [6]. In addition, the growth in experiment [7] was 102%; in experiment [8] it was 91.1%.

With `N#Cc1ccc(O)c(C2=NCC(c3ccccc3)O2)c1` (stereo unspecified), the growth in experiment [1] was -5.7% (active); in experiment [2] it was 31.9%; in experiment [3], 57.8%; in experiment [4], 28.6%; in experiment [5], 25.3%; in experiment [6], 17.5%. For the same molecule, the results for the growth in experiment [7] and in experiment [8] were 47.8% and 37.2%, respectively.

Consider `O=S(=O)(Nc1cc(F)cc(Cl)c1)c1ccc(-c2cnc(C3CC3)o2)cc1`, for which the growth in experiment [1] was 31.7%; in experiment [2] it was 40.6%; in experiment [3], 1.17% (active); in experiment [4] it was 12%; in experiment [5], 13.7%; in experiment [6], 28.1%. The figures for the growth in experiment [7] and in experiment [8] were 54.9% and 29.4%, respectively.

For the molecule `O=C1/C(=C/c2ccccc2Br)COc2ccc(O)cc21`, the growth in experiment [1] is 83.7%; in experiment [2], 53.9%; in experiment [3], 40.9%; in experiment [4], 18.3%; in experiment [5], 9.13% (active); in experiment [6] it was 18.6%. Also, the growth in experiment [7] was 100%; in experiment [8], 23.9%.

As to `CCn1c(SCC(=O)N/N=C(\C)c2ccc(Cl)cc2)nc2c1c(=O)n(C)c(=O)n2C`, the growth was 98.3% in experiment [1]; 99% in experiment [2]; 100% in experiment [3]; 95.1% in experiment [4]; 95.8% in experiment [5]; 102% in experiment [6]. For the same molecule, the growth in experiment [7] is 102%; in experiment [8], 101%.
